# Source: PubChem BioAssay (EPA / NIEHS)
# Calls of active or inactive are those of the source. Rule for the calls: active = hit-call score of the fitted dose curve at least 0.9, where 1 is the maximum; inactive = score below 0.9.
# Columns and labels:
# [1] = read-out: Macrophage colony-stimulating factor (MCSF), CSF1 (gene 1435); experiment: BSK_hDFCGF_MCSF: BioMAP Diversity Plus: hDFCGF Assay for Macrophage colony-stimulating factor (MCSF) Biomarker Activity (AID 2283060); settings: primary human foreskin fibroblasts; actives raise or lower the signal
# Summary of the method: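 M-CSF levels read by ELISA at 24 h post-dosing in human skin fibroblasts. Parallel cultures stained with SRB assessed cytotoxicity at the same time point; response fitted in both directions against the DMSO baseline.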
# [2] = BSK_hDFCGF_SRB: Viability Assessment in the BioMAP Diversity Plus: hDFCGF Assay (AID 2283061); settings: primary human foreskin fibroblasts;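 note: cells exposed to compound for 24 h before the read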
# Summary of the method: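 Viability was read as total protein: after 10% TCA fixation, wells were stained with 0.1% sulforhodamine B and read at 560 nm. Primary human foreskin fibroblasts were dosed for 24 h, with bidirectional fitting versus DMSO.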
# [3] = read-out: TIMP metallopeptidase inhibitor 1 (TIMP1), TIMP1 (gene 7076); experiment: BSK_hDFCGF_TIMP1: BioMAP Diversity Plus: hDFCGF Assay for TIMP metallopeptidase inhibitor 1 (TIMP1) Biomarker Activity (AID 2283062); settings: primary human foreskin fibroblasts; actives raise or lower the signal
# Summary of the method: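 TIMP-1 measured by ELISA 24 h after chemical dosing of primary human skin fibroblasts, with gain or loss fitted relative to DMSO. Parallel SRB staining (560 nm) monitored overt cytotoxicity.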
# [4] = read-out: Monokine induced gamma interferon (MIG), CXCL9 (gene 4283); experiment: BSK_hDFCGF_MIG: BioMAP Diversity Plus: hDFCGF Assay for Monokine induced gamma interferon (MIG) Biomarker Activity (AID 2283063); settings: primary human foreskin fibroblasts; actives raise or lower the signal
# Summary of the method: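 Human primary foreskin fibroblasts in the hDFCGF system, exposed to test chemical for 24 h; MIG measured by ELISA. Bidirectional curve fitting against DMSO negative control as activity baseline.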
# [5] = read-out: Matrix Metallopeptidase 1 (MMP1), MMP1 (gene 4312); experiment: BSK_hDFCGF_MMP1: BioMAP Diversity Plus: hDFCGF Assay for Matrix Metallopeptidase 1 (MMP1) Biomarker Activity (AID 2283064); settings: primary human foreskin fibroblasts; actives raise or lower the signal
# Summary of the method: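 ELISA read-out of MMP1 from human foreskin fibroblasts (primary skin cells), 24 h post-dose. Gain or loss of signal was fitted bidirectionally versus DMSO negative control; cytotoxicity was checked by SRB in parallel cultures.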
# [6] = read-out: Vascular cell adhesion molecule 1 (VCAM1), VCAM1 (gene 7412); experiment: BSK_hDFCGF_VCAM1: BioMAP Diversity Plus: hDFCGF Assay for Vascular cell adhesion molecule 1 (VCAM1) Biomarker Activity (AID 2283065); settings: primary human foreskin fibroblasts; actives raise or lower the signal
# Summary of the method: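 ELISA readout of VCAM-1 on human dermal fibroblast primary cultures, 24 h after chemical exposure. Gain or loss of signal fitted in both directions against DMSO baseline.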
# [7] = read-out: Plasminogen activator inhibitor-1 (PAI1), SERPINE1 (gene 5054); experiment: BSK_hDFCGF_PAI1: BioMAP Diversity Plus: hDFCGF Assay for Plasminogen activator inhibitor-1 (PAI1) Biomarker Activity (AID 2283066); settings: primary human foreskin fibroblasts; actives raise or lower the signal
# Summary of the method: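 PAI-1 levels in human dermal foreskin fibroblasts were quantified by ELISA 24 h after dosing, with gain or loss analysed against DMSO. Overt cytotoxicity was checked by sulforhodamine B total-protein staining in parallel cultures.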
# [8] = read-out: Intercellular Adhesion Molecule 1 (ICAM1), ICAM1 (gene 3383); experiment: BSK_KF3CT_ICAM1: BioMAP Diversity Plus: KF3CT Assay for Intercellular Adhesion Molecule 1 (ICAM1) Biomarker Activity (AID 2283067); settings: primary human keratinocytes with fibroblasts; actives raise or lower the signal
# Summary of the method: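 Cell-surface ICAM-1 was measured by ELISA 24 h after dosing primary human skin keratinocytes co-cultured with fibroblasts. Parallel SRB staining tracked overt cytotoxicity. Gain or loss of signal was fitted relative to DMSO.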
# [9] = read-out: Interferon-gamma inducible Protein 10 (IP10), CXCL10 (gene 3627); experiment: BSK_KF3CT_IP10: BioMAP Diversity Plus: KF3CT Assay for Interferon-gamma inducible Protein 10 (IP10) Biomarker Activity (AID 2283068); settings: primary human keratinocytes with fibroblasts; actives raise or lower the signal
# Summary of the method: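 Signal is secreted/surface IP-10 by ELISA in a human primary skin co-culture of keratinocytes and foreskin fibroblasts, taken 24 h post-dosing; DMSO served as negative control.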
# [10] = BSK_KF3CT_SRB: Viability Assessment in the BioMAP Diversity Plus: KF3CT Assay (AID 2283069); settings: primary human keratinocytes with fibroblasts;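 note: read 24 h after compound addition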
# Summary of the method: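 SRB read-out at 560 nm (0.1% stain, TCA-fixed cells) gauges overt cytotoxicity in a human skin keratinocyte–fibroblast co-culture 24 h post-dosing. Signal change was fitted bidirectionally relative to DMSO control.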
# [11] = read-out: Interleukin-1 alpha (IL1a), IL1A (gene 3552); experiment: BSK_KF3CT_IL1a: BioMAP Diversity Plus: KF3CT Assay for Interleukin-1 alpha (IL1a) Biomarker Activity (AID 2283070); settings: primary human keratinocytes with fibroblasts; actives raise or lower the signal
# Summary of the method: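 Primary skin co-culture (keratinocytes, foreskin fibroblasts), 24 h exposure; ELISA for IL-1a; bidirectional curve fit vs DMSO.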
# [12] = read-out: TIMP metallopeptidase inhibitor 2 (TIMP2), TIMP2 (gene 7077); experiment: BSK_KF3CT_TIMP2: BioMAP Diversity Plus: KF3CT Assay for TIMP metallopeptidase inhibitor 2 (TIMP2) Biomarker Activity (AID 2283071); settings: primary human keratinocytes with fibroblasts; actives raise or lower the signal
# Summary of the method: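 TIMP-2 measured by ELISA at 24 h in human keratinocyte/fibroblast primary co-cultures exposed to chemicals. Both increases and decreases were fitted against DMSO. Parallel cultures were stained with SRB for total protein as an overt-cytotoxicity check.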
# [13] = read-out: C-C motif chemokine 2 (Homo sapiens) (UniProt P13500); experiment: BSK_KF3CT_MCP1: BioMAP Diversity Plus: KF3CT Assay for Monocyte Chemoattractant Protein 1 (MCP1/CCL2) Biomarker Activity (AID 2283073); settings: primary human keratinocytes with fibroblasts; actives raise or lower the signal
# Summary of the method: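 ELISA read-out of MCP-1, 24 h post-dose, in primary human skin keratinocytes co-cultured with fibroblasts. Parallel SRB staining monitors cytotoxicity; changes fitted both directions relative to DMSO.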
# [14] = read-out: Matrix Metallopeptidase 9 (MMP9), MMP9 (gene 4318); experiment: BSK_KF3CT_MMP9: BioMAP Diversity Plus: KF3CT Assay for Matrix Metallopeptidase 9 (MMP9) Biomarker Activity (AID 2283074); settings: primary human keratinocytes with fibroblasts; actives raise or lower the signal
# Summary of the method: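 ELISA read-out of MMP-9 at 24 h post-dosing in a co-culture of human skin keratinocytes and foreskin fibroblasts. Gain or loss of signal was fitted in both directions against DMSO.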
# [15] = read-out: urokinase plasminogen activator (uPA), PLAU (gene 5328); experiment: BSK_KF3CT_uPA: BioMAP Diversity Plus: KF3CT Assay for urokinase plasminogen activator (uPA) Biomarker Activity (AID 2283075); settings: primary human keratinocytes with fibroblasts; actives raise or lower the signal
# Summary of the method: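 Skin co-culture (keratinocytes + foreskin fibroblasts), human primary; 24 h post-dose; uPA by ELISA; gain/loss fit vs DMSO baseline.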
# CD40, CD40 (gene 958) = experiment: BSK_LPS_CD40: BioMAP Diversity Plus: LPS Assay for CD40 Biomarker Activity (AID 2283076); settings: primary human HUVEC with PBMC; actives raise or lower the signal
# Summary of the method: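 In the LPS system of human endothelial cells with peripheral blood mononuclear cells, CD40 levels were read by ELISA 24 h post-treatment. Signal changes in either direction were fitted against the DMSO baseline, with parallel SRB protein staining.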
# [16] = read-out: E-selectin (Homo sapiens) (UniProt P16581); experiment: BSK_LPS_Eselectin: BioMAP Diversity Plus: LPS Assay for Eselectin Biomarker Activity (AID 2283077); settings: primary human HUVEC with PBMC; actives raise or lower the signal
# Summary of the method: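 E-selectin ELISA on LPS-stimulated endothelial cell/PBMC co-cultures, read 24 h post-treatment; gains and losses fitted against DMSO. Parallel SRB staining (0.1% SRB after 10% TCA fixation, 560 nm) flags overt cytotoxicity.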
# [17] = BSK_LPS_SRB: Viability Assessment in the BioMAP Diversity Plus: LPS Assay (AID 2283079); settings: primary human HUVEC with PBMC;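 note: total protein by sulforhodamine B absorbance as a cytotoxicity measure; measured one day after compound addition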
# Summary of the method: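 SRB viability endpoint: cells fixed with 10% TCA, stained with 0.1% SRB, read at 560 nm, 24 h post-dose. HUVEC/PBMC co-culture; signal change in either direction scored relative to DMSO.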
# [18] = read-out: Interleukin-8 (IL8), CXCL8 (gene 3576); experiment: BSK_LPS_IL8: BioMAP Diversity Plus: LPS Assay for Interleukin-8 (IL8) Biomarker Activity (AID 2283078); settings: primary human HUVEC with PBMC; actives raise or lower the signal
# Summary of the method: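 ELISA read-out of IL-8 after 24 h chemical treatment of LPS-activated endothelial/PBMC human primary co-cultures. Changes either up or down relative to DMSO; overt cytotoxicity checked by sulforhodamine B staining in parallel wells.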
# [19] = read-out: Transforming growth factor beta 1 (TGFb1), TGFB1 (gene 7040); experiment: BSK_KF3CT_TGFb1: BioMAP Diversity Plus: KF3CT Assay for Transforming growth factor beta 1 (TGFb1) Biomarker Activity (AID 2283072); settings: primary human keratinocytes with fibroblasts; actives raise or lower the signal
# Summary of the method: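 ELISA quantifies TGF-b1 at 24 h post-dose in a primary human skin co-culture of keratinocytes and fibroblasts, with gain or loss judged against DMSO. Parallel SRB total-protein staining flags overt cytotoxicity.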
# Chain of E-selectin (Homo sapiens) (P16581 whole entry, looked up): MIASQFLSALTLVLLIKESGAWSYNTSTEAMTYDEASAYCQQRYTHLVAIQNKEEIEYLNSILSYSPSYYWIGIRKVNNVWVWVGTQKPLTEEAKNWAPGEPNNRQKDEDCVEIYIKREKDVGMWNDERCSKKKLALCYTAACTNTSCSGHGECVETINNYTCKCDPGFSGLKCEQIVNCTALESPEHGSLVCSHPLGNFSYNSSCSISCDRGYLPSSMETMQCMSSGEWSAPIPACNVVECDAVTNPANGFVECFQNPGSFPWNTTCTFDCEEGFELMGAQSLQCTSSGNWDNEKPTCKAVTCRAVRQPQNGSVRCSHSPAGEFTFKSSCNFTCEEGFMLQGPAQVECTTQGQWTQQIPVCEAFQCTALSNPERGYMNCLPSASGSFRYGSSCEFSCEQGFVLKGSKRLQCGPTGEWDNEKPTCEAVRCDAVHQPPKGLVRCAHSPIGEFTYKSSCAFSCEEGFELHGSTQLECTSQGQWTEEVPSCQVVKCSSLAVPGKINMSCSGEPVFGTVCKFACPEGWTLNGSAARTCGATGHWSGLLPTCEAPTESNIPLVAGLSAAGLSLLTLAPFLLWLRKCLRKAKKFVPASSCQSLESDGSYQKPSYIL
structure (smiles),measurement,setting,value
O=C(O)C(F)(F)C(F)(F)C(F)(F)C(F)(F)F,outcome,[1],inactive
same,outcome,[2],inactive
same,outcome,[3],inactive
same,outcome,[4],inactive
same,outcome,[5],inactive
same,outcome,[6],inactive
same,outcome,[7],inactive
same,outcome,[8],inactive
same,outcome,[9],inactive
same,outcome,[10],inactive
same,outcome,[11],inactive
same,outcome,[12],inactive
same,outcome,[13],inactive
same,outcome,[14],inactive
same,outcome,[15],inactive
same,outcome,"CD40, CD40 (gene 958)",inactive
same,outcome,[16],inactive
same,outcome,[17],inactive
C=C(C)C(=O)OCC(F)(F)C(F)(F)C(F)(F)F,outcome,[1],inactive
same,outcome,[2],inactive
same,outcome,[3],inactive
same,outcome,[4],inactive
same,outcome,[5],inactive
same,outcome,[6],inactive
same,outcome,[7],inactive
same,outcome,[8],inactive
same,outcome,[9],inactive
same,outcome,[10],inactive
same,outcome,[11],inactive
same,outcome,[12],inactive
same,outcome,[13],inactive
same,outcome,[14],inactive
same,outcome,[15],inactive
same,outcome,"CD40, CD40 (gene 958)",inactive
same,outcome,[16],inactive
same,outcome,[18],inactive
same,outcome,[17],inactive
CC(C)(C)C(=O)CC(=O)C(F)(F)C(F)(F)C(F)(F)F,outcome,[1],inactive
same,outcome,[2],inactive
same,outcome,[3],inactive
same,outcome,[4],inactive
same,outcome,[5],inactive
same,outcome,[6],inactive
same,outcome,[7],inactive
same,outcome,[8],inactive
same,outcome,[9],inactive
same,outcome,[10],inactive
same,outcome,[11],inactive
same,outcome,[12],inactive
same,outcome,[13],inactive
same,outcome,[14],inactive
same,outcome,[15],inactive
same,outcome,"CD40, CD40 (gene 958)",inactive
same,outcome,[16],inactive
same,outcome,[18],inactive
same,outcome,[17],inactive
C=CC/C=C/C/C=C/C/C=C/C,outcome,[1],inactive
same,outcome,[2],inactive
same,outcome,[3],inactive
same,outcome,[4],inactive
same,AC50,[5],16 nM (active)
same,outcome,[6],inactive
same,AC50,[7],141 nM (active)
same,outcome,[8],inactive
same,outcome,[9],inactive
same,outcome,[10],inactive
same,outcome,[11],inactive
same,outcome,[12],inactive
same,outcome,[19],inactive
same,outcome,[13],inactive
same,outcome,[14],inactive
same,outcome,[15],inactive
same,outcome,"CD40, CD40 (gene 958)",inactive
same,outcome,[16],inactive
same,outcome,[18],inactive
same,outcome,[17],inactive
FC(F)(F)C(F)(F)C(F)(F)C(F)(F)C(F)(F)C(F)(F)C(F)(F)C(F)(F)F,outcome,[1],inactive
same,outcome,[2],inactive
same,outcome,[3],inactive
same,outcome,[4],inactive
same,outcome,[5],inactive
same,outcome,[6],inactive
same,outcome,[7],inactive
same,outcome,[8],inactive
same,outcome,[9],inactive
same,outcome,[10],inactive
same,outcome,[11],inactive
same,outcome,[12],inactive
same,outcome,[13],inactive
same,outcome,[14],inactive
same,outcome,[15],inactive
same,outcome,"CD40, CD40 (gene 958)",inactive
same,outcome,[16],inactive
same,outcome,[18],inactive
same,outcome,[17],inactive
